Assay results published in PubChem BioAssay (NCATS).
Results filed as inconclusive are left out. A call without a number means that no potency is given here. Activity calls are given as the source filed them. Calls come from the whole dose curve; as a rule, active = well fitted inhibition curve with a large enough effect; inconclusive = small, poorly fitted or top-dose-only effect; inactive = no such curve, though single readings can be large or run the other way.

These compounds were tested against Retinaldehyde dehydrogenase 3 (Homo sapiens) (UniProt P47895) (assay: qHTS for Inhibitors of the Aldehyde Dehydrogenase Family (ALDH1A3) Primary screen (AID 2061315)). Settings: ALDH inhibition qHTS; series mostly up to 56 µM.

Row | Compound | Potency
1 | CC(C)c1cccc(-n2cnc3cc(C(=O)N4CCCCC4)ccc32)c1 | inactive
2 | CN(C)c1cccc(-c2nnc(N3CCC(C(N)=O)CC3)s2)c1 | inactive
3 | Cc1ccc(NS(=O)(=O)c2cc3c(cc2-c2ccccc2)NC(=O)CO3)cc1C | inactive
4 | CC(C)c1ccc(-n2ncc3c(=O)n(CC(=O)Nc4cc(F)ccc4Cl)cnc32)cc1 | inactive
5 | CS(=O)(=O)Nc1cccc(-c2cc(F)c(S(=O)(=O)N3CCN(S(=O)(=O)c4ccc5c(c4)OCCO5)CC3)cc2F)c1 | inactive
6 | O=C(NCc1ccc(Oc2ccccc2)cc1)c1nc(-c2cc(Br)c(O)c(Br)c2)no1 | inactive
7 | O=C(N1Cc2ccc(Nc3nn4c(=O)c5ccccc5nc4s3)cc2C1)C(F)(F)F | inactive
8 | CN(C)c1ccc(C(=O)OCC#CCSc2nnc(-c3cccc4ccccc34)o2)cc1 | inactive
9 | O=c1c2ccccc2nc2sc(NCc3ccc([S+](=O)([O-])c4ccccc4)cc3)nn12 | inactive
10 | C/C=C/C1=CC2=C(CO1)C(=O)C(C)(OC(=O)c1c(C)cc(O)cc1OC)C(O)C2 (stereo not given) | inactive
11 | COc1cccc(-c2nc(SC)nc3sc(C(=O)NC(C)(C)C)c(N)c23)c1 | inactive
12 | CCCC(C)NC(=O)Cn1nc(-c2ccc(C)cc2)ccc1=O (stereo not given) | inactive
13 | Fc1cccc(CNc2nc(-c3ccccc3C(F)(F)F)nc3ccccc23)c1 | inactive
14 | O=C1CCCC2=C1C(c1ccccc1I)N=C(Nc1nc3ccccc3o1)N2 (stereo not given) | inactive
15 | COc1ccc(CC(NC(C)=O)C(=O)O)cc1 (stereo not given) | inactive
16 | c1cncc(-c2ccc3ncnc(NCc4ccc5c(c4)OCO5)c3c2)c1 | inactive
17 | O=C(NC1CCCc2c1cnn2CCO)c1ccccn1 (stereo not given) | inactive
18 | C=C1C(=O)O[C@H]2C1[C@H](OC(=O)/C(=C/CO)COC(=O)/C(C)=C/CO)CC(=C)[C@@H]1CC(=O)[C@@H](C)[C@@H]12 (stereo not given in full) | inactive
19 | Cc1ccsc1CN(C)c1ncnc2ccc(-c3ccc(CO)o3)cc12 | inactive
20 | COc1ccc2c(=O)n3nc(Nc4ccc5c(c4)CCC5)sc3nc2c1 | inactive

Row | Compound | Potency
21 | Cc1ccc(CN(C)c2nc(-c3ccccc3C(F)(F)F)nc3ccccc23)cc1 | inactive
22 | COc1cc2c(cc1OC)CN(C(=O)/C=C/c1c(-c3ccccc3)n(C)c3ncccc13)CC2 | inactive
23 | COc1cc(F)c(S(=O)(=O)N2CCN(S(=O)(=O)c3cccs3)CC2)c(F)c1 | inactive
24 | CCCC1CCN(C(=O)COC(=O)c2ccc(S(C)(=O)=O)c([N+](=O)[O-])c2)CC1 | inactive
25 | Cc1ccc(CNc2ncnc3cc(-c4ccc5c(c4)OCO5)ccc23)o1 | inactive
26 | Cc1ccc(N2CCN(S(=O)(=O)c3ccc4c(c3)CC(=O)N4)CC2)cc1 | inactive
27 | CNc1oc(-c2cccc3ccccc23)nc1C(=O)Nc1cccc(C#N)c1 | inactive
28 | CC(C)Oc1ccc(-c2csc(N3CCC(C(N)=O)CC3)n2)cc1 | inactive
29 | CC(=O)c1ccc(-c2ccc3ncnc(NCc4ccc(C)o4)c3c2)o1 | inactive
30 | Cc1ccc(CNc2ncnc3ccc(-c4ccc5c(c4)OCO5)cc23)s1 | inactive
31 | N#Cc1c(-c2ccc(-c3ccccc3)cc2)no[n+]1[O-] | inactive
32 | N#Cc1c(-c2ccccc2C(F)(F)F)nc2ccccc2c1NCc1ccc(-c2ccnc(C(F)(F)F)c2)cc1 | inactive
33 | Cc1ccnc(NC(=S)N2CCN(c3ccc(F)cc3)CC2)c1 | inactive
34 | c1ccc(-n2ccc(-c3nnc4n3CCCCC4)c2)cc1 | inactive
35 | COc1cc(O)c(C(CC(=O)N2CC(C)CC(C)C2)c2ccc(C)cc2)c(OC)c1 (stereo not given) | inactive
36 | O=C(O)c1ccc(O)c2ncc(-c3ccc(N4CCOCC4)cc3)cc12 | inactive
37 | N#Cc1ccc(-c2ccc(-c3nc4ccccc4c(=O)[nH]3)o2)cc1 | inactive
38 | Cc1ccc(C#Cc2cc(-c3nn(-c4nc(C(=O)O)cs4)c(CC4CC4)c3Cc3ccc(S(N)(=O)=O)c(F)c3)ccc2F)o1 | inactive
39 | CCOc1cccc(-c2cc(-c3n[nH]c(=S)n3CC)c3ccccc3n2)c1 | inactive
40 | O=C(Nc1ncnc2c1C(c1ccccc1)c1c(ccc3ccccc13)O2)c1ccccc1 (stereo not given) | inactive
